# Screening data from PubChem.
# hcDAF-12 act – activators of H. contortus DAF-12 nuclear receptor; actives 1.4% (n = 370,000); AID 652067; activation, % at 6.8 µM; HEK293 hcDAF-12 lit1-tk-luc reporter, luminescence; 0% DMSO, 100% Δ7-dafachronic acid;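 active = activation above the mean of all tested compounds plus 3 SD, cut at about 5.5% in these data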
# SMARCA2 activ – activators of SMARCA2 function; MG213 cells, MMTV-luciferase reporter, dexamethasone, overnight; activation, % at 9.1 µM; actives 1% (n = 370,000); AID 652017; in the data active = activation above about 7.8%
# DAX1 inh-1 – inhibitors of human orphan nuclear receptor DAX1 (NR0B1); inhibition, % at 6.75 µM; actives 0.99% (n = 340,000); HEK293 Gal4-DAX1 luciferase reporter, luminescence; AID 504766; P51843;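 active = inhibition above the mean over all tested compounds plus 3 SD, cut at about 4.2% in these data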;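 also: inhibition shows as a rise in luminescence from relieved DAX1 repression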
# Target sequence (P51843 207-470 limits assumed): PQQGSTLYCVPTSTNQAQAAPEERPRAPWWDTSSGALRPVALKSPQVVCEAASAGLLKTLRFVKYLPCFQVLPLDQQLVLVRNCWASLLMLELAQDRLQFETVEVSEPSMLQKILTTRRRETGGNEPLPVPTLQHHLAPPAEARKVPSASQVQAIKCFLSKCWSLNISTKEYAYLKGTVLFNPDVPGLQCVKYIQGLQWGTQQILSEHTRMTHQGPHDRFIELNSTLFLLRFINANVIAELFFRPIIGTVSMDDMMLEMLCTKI
# hgDAF-12 ag – hgDAF-12 agonism, primary luciferase screen; HEK293 GAL4-hgDAF12 UAS-luciferase reporter, agonist luminescence; normalized to butyrate control; activation, % at 6.8 µM; actives 1.8% (n = 370,000);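 active = activation above a cutoff set at the mean of all screened compounds plus 3 SD, cut at about 10% in these data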
# ssDAF-12 act – activates DAF-12 receptor from parasite S. stercoralis; HEK293 ssDAF-12/GRIP1 lit1-tk-luc reporter, luminescence; % of 3 µM dafachronic acid response; activation, % at 6.8 µM; actives 1% (n = 370,000); AID 652126;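 active = activation above the mean over all tested compounds plus 3 SD, cut at about 0.9% in these data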
# DAX1 inh-2 – blocks DAX1 repression of SF-1 activated StAR promoter. HEK293T StAR-luciferase reporter, SF-1/DAX-1 repression relief. inhibition, % at 6.8 µM. actives 1.1% (n = 370,000);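 active = inhibition above the mean over all tested compounds plus 3 SD, cut at about 3.6% in these data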;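 also: higher inhibition means more luminescence from relief of DAX-1 repression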
# A number is an active result; i = inactive; nt = no result given. An excerpt weighted towards active compounds, which were near 4.8% of everything screened.
SMILES,hcDAF-12 act,SMARCA2 activ,DAX1 inh-1,hgDAF-12 ag,ssDAF-12 act,DAX1 inh-2
CCOc1ccc2cc(C#N)c(SCC(=O)N3CCOCC3)nc2c1,i,i,i,10.6,i,i
NC(=O)c1cccc(C(N)=O)n1,i,i,6.1,i,i,i
COc1cc(C2C3=C(CC(C)(C)CC3=O)Nc3c2c(=O)[nH]c(=O)n3Cc2ccccc2)ccc1O (stereo not drawn),i,i,4.3,i,i,i
CCN(CC)CCNC(=O)c1ccc(NC(=O)c2cccc(S(=O)(=O)N3CCc4ccccc43)c2)cc1,i,i,i,i,i,3.9
O=C1NC(c2cccc([N+](=O)[O-])c2)=CCN1c1ccccc1O,i,i,i,i,2.3,i
O=C(OCc1cn(Cc2ccc(Cl)cc2)nn1)N1CCOCC1,i,i,nt,i,i,i
CCCCN1CC(=O)N2[C@H](C[C@@]3(n4ccc5ccccc54)c4ccccc4N(S(=O)(=O)c4ccccc4)[C@@H]23)C1=O,i,i,nt,i,i,i
Cc1cc(NS(=O)(=O)C2CCN(C(=O)Cc3ccc(Cl)c(Cl)c3)CC2)no1,i,i,nt,i,i,i
CC(C)C[C@@H]1COc2cc(N3CCCC3)ccc2S(=O)(=O)N1,i,i,nt,i,i,i
NC(=O)C(=O)N/N=C/c1c[nH]c2ccc(Br)cc12,i,i,4.5,i,i,i
OC(COCc1ccccc1)COCc1ccccc1,i,i,i,i,i,i
COC(=O)[C@]12C[C@H](CC(=O)N3CCCCC3)C(=O)N(CCc3ccc(OC)c(OC)c3)C1=C[C@H](C(C)(C)C)O[C@@H]2C,i,i,nt,i,i,i
COC(=O)[C@]12C[C@H](CC(=O)NCCC(C)C)C(=O)N(Cc3cccc4ccccc34)C1=C[C@H](COCc1ccccc1)O[C@@H]2C,i,i,nt,i,i,i
C[C@H](O)[C@@H]1C(=O)N2CCc3c([nH]c4cccc(-c5ccccc5)c34)[C@@H]2C[C@@H]1N(C)C(=O)c1ccco1,i,i,nt,i,i,i
Clc1ccc(OCCCCSc2ncccn2)cc1,i,i,i,i,i,i
Cc1cc(OCC(=O)NC(C)C)cc(C)c1Br,i,i,4.4,i,i,i
CCN1CCN(c2cc(C)c3cc(NC(=S)N4CCOCC4)ccc3n2)CC1,i,i,i,i,i,i
CCCCN(C)C(=O)CSc1nnc(-c2cc(OC)c(OC)c(OC)c2)o1,i,i,nt,i,i,i
COc1ccc(C(=O)c2[nH]c(N)c(C(=O)NCCc3c[nH]c4ccccc34)c2-c2ccc(Cl)cc2)cc1,i,i,nt,i,1.9,i
O=[N+]([O-])c1ccc(-c2cn(-c3ccc(Cl)cc3)cn2)cc1,i,i,nt,i,i,i
CCC(C)OC(=O)c1[nH]c2c(c1C)C(=O)CC(c1ccc(N(C)C)cc1)C2 (stereo not drawn),i,i,i,11,i,i
O=C(O)c1ccc(OCCCCCCOC2CCCCO2)cc1 (stereo not drawn),i,i,4.5,i,i,i
CCCC1CCC2(CCCN2CCOC(=S)Nc2cccc(Cl)c2)CC1 (stereo not drawn),i,nt,nt,i,i,nt
C=CCN1C(=O)[C@@H](CC(=O)N2CCCCC2)[C@]2(C(=O)OCC)CCCCC/C=C/12,i,i,nt,i,i,i
Cc1ccc(Cl)cc1NC(=O)CCC(=O)O,i,i,5.0,i,i,i
SMILES,hcDAF-12 act,SMARCA2 activ,DAX1 inh-1,hgDAF-12 ag,ssDAF-12 act,DAX1 inh-2
Cc1ccc(CSc2nnc(-c3n[nH]c4c3CCC4)n2N)cc1,i,i,nt,i,i,i
COc1ccc(CN2CCN(S(=O)(=O)c3ccccc3)CC2)cc1Br,i,i,i,i,1.4,i
C[C@@H]1/C=C/CC(=O)N2[C@H](CC(=O)N[C@@H]1c1ccccc1)C[C@@H](C)[C@H]2c1ccccc1,i,i,nt,i,i,i
Cc1nn(-c2ccccc2)cc1/C=N/O,i,i,5.2,i,i,i
O=C(NC(=S)Nc1ccccc1N1CCOCC1)c1ccc(-c2cc(Cl)ccc2Cl)o1,i,i,i,i,i,i
CCCCOc1ccc(Cc2c(Cl)nc(SC)nc2N2CCOCC2)cc1,i,i,i,i,i,i
O=C(Nc1ccc(C(=O)O)cc1)/C(=C\C=C\c1ccccc1)NC(=O)c1ccccc1Cl,i,i,i,i,i,4.3
CN(C)c1ccc(P(=O)(Nc2cccc(C(F)(F)F)c2)N2CCOCC2)c(NC(=O)c2cccs2)c1 (stereo not drawn),i,i,i,i,1.4,i
COC(=O)CSc1nc2nc(C)c(Br)cc2[nH]1,i,i,i,i,i,i
COCCN1Cc2cc(C(=O)OC)c3c(c2C1=O)c1cc(OC)ccc1n3C(=O)c1ccccc1,i,i,nt,i,i,i
O=C1c2ccccc2C(c2nnnn2-c2ccc3c(c2)OCCO3)N1CCc1ccccc1F (stereo not drawn),i,i,nt,i,i,4.4
O=C(NCC(=O)N1CCCCCCC1)c1ccc(Br)o1,i,i,6.0,i,i,i
